Results on seven molecules are retold here after PubChem BioAssay (NCI).

The structures appear in SMILES notation. The panel holds about 83,000 compounds, 20% with a hit somewhere; the sample as a whole holds those more often.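 Interpretation: 100, growth as untreated; towards 0, rising growth inhibition; 0, no net growth; 0 to -100, cell death. Compounds scoring below 10 were considered active.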 Unmarked numbers belong to inactive results. Active and inactive are the calls of the source.

Common to all, as to assay: NCI-60 one-dose screen, 48 h (100 = growth as untreated, 0 = no growth, -100 = all killed)
What all share (conditions): 10 µM unless noted

The subject of assay [1] is NCI-H23 lung.
Assay [2] deals with NCI-H226 lung.
Assay [3] deals with NCI-H322M lung.
In assay [4] the test system is HOP-62 NSCLC.
Assay [5] concerns NCI-H460 lung.
The subject of assay [6] is HOP-92 NSCLC.
Assay [7] relates to NCI-H522 lung.
The test system of assay [8] is A549/ATCC NSCLC.
Assay [9] has as its system 786-0 renal.
Assay [10] relates to COLO 205 colon.
Assay [11] concerns DU-145 prostate.
In assay [12] the test system is K-562 leukemia.
Assay [13] deals with MALME-3M melanoma.
The subject of assay [14] is MDA-MB-231 breast.
Assay [15] concerns RXF 393 renal.
The test system of assay [16] is SF-268 CNS.
The subject of assay [17] is SF-295 CNS.
Assay [18] has as its system SF-539 CNS.
Assay [19] concerns UACC-257 melanoma.
Assay [20] relates to M14 melanoma.

On to `CC1=C(C)C(=O)C(Nc2ccc3c(c2)OCO3)=C(Br)C1=O`, for which the growth in assay [1] was 90%; in assay [2] it was 93%; in [3] it was 96.5%; in assay [4], 92.9%; in [5], 100%; in [6] it was -22.9% (active). For the same molecule, the growth in [7] is 96.5%; in assay [8], 102%; in assay [9] it was 103%; in assay [10], 122%; in assay [11], 109%; in [12], 3.43% (active). In addition, the growth in assay [13] was 112%; in assay [14], 69.4%; in [15], 105%; in assay [16], 96.7%; in assay [17], 96.8%; in [18], 106%. Moreover, the growth was 94.3% in assay [19] and 105% in [20].
Regarding `NC(=O)c1ncn2c(=O)n(CCF)nnc12`, the growth in assay [1] is 94.5%; in assay [2] it was 68.5%; in assay [3], 78%; in assay [4], 53.5%; in [5], 54.9%; in assay [6], 99.3%. Moreover, the growth in assay [7] was 82.7%; in assay [8], 99%; in [9] it was 61.3%; in [10], 57.4%; in [11], 38.6%; in [12], 26.7%. For the same molecule, the growth is 72.8% in [13]; 66.8% in [14]; 96.6% in assay [15]; 57.3% in assay [16]; 34.7% in assay [17]; 63.9% in assay [18]. The figures for the growth in [19] and in assay [20] were 80.9% and 33.9%, respectively.
Regarding `COc1cc2c3c(cc4c5c(ccc4c3c1OC)OCO5)N(CCN(C)C)C2=O`, the growth in [1] is -17.8% (active); in assay [2], -58.8% (active); in assay [3], 0.11% (active); in assay [4] it was 6.73% (active); in assay [5], -20.5% (active); in assay [6], -9.11% (active). Besides, the growth is -6.46% (active) in [7]; 0.384% (active) in assay [8]; -16.2% (active) in assay [9]; -10.7% (active) in assay [10]; 0.415% (active) in assay [11]; 1.42% (active) in [12]. The growth in assay [13] was -79.8% (active); in [14], -1.13% (active); in assay [15], -88.5% (active); in assay [16] it was 5.2% (active); in assay [17], -16.8% (active); in [18], -58.4% (active). For the same molecule, the growth in assay [19] is -32.9% (active); in [20] it was -54.5% (active).
Take `COc1ccc([C@@H]2C(=O)N(c3cc(OC)c(OC)c(OC)c3)[C@H]2c2ccc(OC)c(O)c2)cc1`: the growth in [1] is 28.9%; in [2], 60.2%; in [3] it was 42.7%; in [4], 31.3%; in assay [5] it was 4.83% (active); in assay [6], 25.1%. Also, the growth was -39.4% (active) in assay [7]; 29% in assay [8]; 6.33% (active) in assay [9]; -79.3% (active) in assay [10]; 10.9% in assay [11]; 12.7% in assay [12]. Moreover, the growth in assay [13] was 69.5%; in assay [14], 28.8%; in assay [15] it was 16.7%; in assay [16], 25.2%; in [17] it was 17.9%; in [18] it was 5.74% (active). The growth in assay [19] is 56.6%; in assay [20], 12.6%.
With `CN1CCN(CCCCCC(=O)Nc2nc(-c3cccc(NS(=O)(=O)c4cccc5c(N(C)C)cccc45)c3)cs2)CC1`, the growth is 65.2% in assay [1]; 85.9% in assay [2]; 96% in assay [3]; 90.3% in [4]; 79.3% in [5]; 32.4% in [6]. Also, the growth in [7] was 91.8%; in [8] it was 70.9%; in assay [9], 79%; in assay [10] it was 82.4%; in [11], 84.8%; in assay [12] it was 7.02% (active). In addition, the growth in [13] was 17.5%; in assay [14] it was 68.8%; in assay [15], 50.9%; in [16], 90.9%; in assay [17], 35.6%; in assay [18], 58.2%. Moreover, the growth in assay [19] is 42.7%; in [20], -28.7% (active).
For the molecule `CN1CCN(c2ccc(C(=O)/C=C/c3cc(F)cc(C(F)(F)F)c3)cc2)CC1`, the growth in assay [1] is 72%; in assay [2] it was 61.8%; in assay [3] it was 78.9%; in assay [4] it was 93.1%; in assay [5], 80.2%; in [6] it was 40.6%. Also, the growth in assay [7] is 83.4%; in assay [8], 66.2%; in assay [9], 89.7%; in assay [10] it was 100%; in [11], 49.6%; in assay [12] it was 11.1%. For the same molecule, the growth in [13] was 91.7%; in assay [14] it was 72.9%; in assay [15] it was 70.5%; in [16], 82.8%; in [17], 88.6%; in assay [18], 59.5%. Also, the growth in [19] was 91.1%; in assay [20], 92.2%.
Consider `CC(=O)N(O)CCCCCNC(=O)CCC(=O)N(O)CCCCCNC(=O)CCC(=O)N(O)CCCCCN(CCCCCCCCCC[P+](c1ccccc1)(c1ccccc1)c1ccccc1)CCCCCCCCCC[P+](c1ccccc1)(c1ccccc1)c1ccccc1`, for which the growth in assay [1] is -16.5% (active); in assay [2], -6.05% (active); in [3], -28.9% (active); in [4] it was 7.35% (active); in assay [5], -12.4% (active); in assay [6], -18.4% (active). Also, the growth is -18.8% (active) in assay [7]; 9% (active) in assay [8]; 21.5% in assay [9]; -43.4% (active) in assay [10]; 14.9% in assay [11]; 9.98% (active) in assay [12]. The growth in assay [13] was -17.4% (active); in assay [14], 16.4%; in assay [15], -9.88% (active); in [16], 16.2%; in [17] it was 12.7%; in [18], -8.94% (active). Further, the growth was -10.9% (active) in [19] and 11% in assay [20].
